# An excerpt weighted towards active compounds, which were near 2.4% of everything screened.
# Pol kappa inh: qHTS for Inhibitors of Polymerase Kappa. DNA polymerase kappa (Homo sapiens), Q9UBT6. purified Pol kappa, fluorescent DNA synthesis assay, 10 min. Potency, µM (doses to about 107 µM), most hits filed as inhibitors. 400,000 tested, 0.53% active
#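 Kinetic fluorescence readout at 0 and 10 min followed reaction start with substrate at 50 nM final. Beforehand, enzyme (10 nM Pol kappa) stood 15 min with compound at room temperature; buffer-only wells were negative controls.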
# POLI inh: qHTS for Inhibitors of Polymerase Iota; DNA polymerase iota (Homo sapiens), Q9UNA4; Pol iota fluorescent replication assay, 10 min; Potency, µM (titrated, usually from 115 µM), hits mostly inhibitors; 390,000 tested, 1% active; AID 588590, 2011
# Target sequence (Q9UNA4 whole entry, looked up): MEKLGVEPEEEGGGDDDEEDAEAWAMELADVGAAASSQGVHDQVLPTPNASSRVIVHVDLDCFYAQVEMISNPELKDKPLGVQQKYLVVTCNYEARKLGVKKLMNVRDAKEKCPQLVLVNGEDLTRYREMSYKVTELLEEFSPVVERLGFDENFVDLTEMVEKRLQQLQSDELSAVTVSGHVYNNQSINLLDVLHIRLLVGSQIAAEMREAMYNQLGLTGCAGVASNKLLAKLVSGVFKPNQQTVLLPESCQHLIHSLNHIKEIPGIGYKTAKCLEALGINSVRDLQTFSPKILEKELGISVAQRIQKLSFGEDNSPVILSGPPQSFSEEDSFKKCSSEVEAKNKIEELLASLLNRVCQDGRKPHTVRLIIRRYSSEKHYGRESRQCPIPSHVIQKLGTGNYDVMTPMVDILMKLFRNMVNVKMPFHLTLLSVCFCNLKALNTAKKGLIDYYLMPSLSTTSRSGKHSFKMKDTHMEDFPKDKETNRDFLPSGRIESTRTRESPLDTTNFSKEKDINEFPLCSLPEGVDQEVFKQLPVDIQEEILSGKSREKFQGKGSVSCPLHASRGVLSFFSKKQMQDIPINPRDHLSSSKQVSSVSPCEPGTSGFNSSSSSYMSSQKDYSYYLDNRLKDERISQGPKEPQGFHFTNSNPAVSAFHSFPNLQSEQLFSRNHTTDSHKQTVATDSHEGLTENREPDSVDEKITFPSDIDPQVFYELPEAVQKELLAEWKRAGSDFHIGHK
#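 Pol iota at 10 nM preincubated 15 min with compounds at room temperature; reaction started with fluorescent substrate, 50 nM final. Fluorescence read kinetically at 0 and 10 min; buffer-only wells as negative control.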
# POLH inh: qHTS for Inhibitors of Polymerase Eta | DNA polymerase eta (Homo sapiens), Q9Y253 | recombinant Pol eta, fluorescent DNA replication assay | Potency, µM (titrated, usually from 114 µM), actives largely listed as inhibitors | 390,000 tested, 1.2% active | AID 588591, 2011
#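 Fluorescent replication assay: 50 nM final substrate added after a 15 min room-temperature compound preincubation with 10 nM enzyme. Signal taken at 0 min and again at 10 min.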
# POLB inh: qHTS Assay for Inhibitors of DNA Polymerase Beta; P06746; Pol beta primer extension/strand displacement, fluorescence kinetic; Potency, µM (doses to about 114 µM), actives largely listed as inhibitors; 340,000 tested, 1.3% active
#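 Pol beta (10 nM) was preincubated with compound for 15 min at room temperature. The reaction was then started with 50 nM substrate and read immediately and after a further 10 min at room temperature.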
# WRN helicase inh: qHTS for Inhibitors of WRN Helicase; WRN helicase unwinding, fluorescent forked duplex, kinetic; 360,000 tested, 0.46% active; Potency, µM (titrated, usually from 114 µM), usual class: inhibitors; further: nearly all actives have a fitted effect of over 55% in size
#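 Kinetic fluorescence helicase assay: unwinding of a quenched forked DNA duplex (100 nM final) with 2 mM ATP final raises red fluorescence (525/598 nm). Compounds sat 15 min at room temperature with 20 nM WRN beforehand.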
# FEN1 inh: qHTS Assay for the Inhibitors of Human Flap endonuclease 1 (FEN1); 390,000 tested, 0.35% active; P39748; Potency, µM (titrated, usually from 114 µM), most hits filed as inhibitors; Recombinant FEN1 flap cleavage, fluorescence, 15 min; further: nearly all actives have a fitted effect of over 65% in size
#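 Read-out was taken twice, immediately and after 15 min, following addition of 50 nM substrate to 10 nM FEN1 that had sat with test compound for 15 min at room temperature. Curves came from a four-parameter Hill model.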
# Numbers stand for hits; - = inactive; ? = inconclusive; . = not tested or not shown; ! = repeats disagree; [ ] = remark or other dose. The call rests on the fitted dose curve; in most records, active means well fitted curve in the direction sought with a large enough effect; inconclusive means small, poorly fitted or top-dose-only effect, or another doubt; inactive means no such curve, though single readings can be large; an effect the other way counts as inactive or inconclusive.
SMILES,Pol kappa inh,POLI inh,POLH inh,POLB inh,WRN helicase inh,FEN1 inh
O=C1C(=Cc2cn(-c3ccccc3)nc2-c2ccc(OCc3ccccc3F)cc2)SC(=S)N1CCS(=O)(=O)O,.,.,.,.,32µM,.
CCCCCCCCCC[n+]1ccc(/C=C/c2c(C)[nH]c3ccccc23)cc1,-,-,.,.,.,79.4µM
O=C(CCCN1C(=O)/C(=C/c2cccs2)SC1=S)Nc1cc([N+](=O)[O-])ccc1O,-,-,-,-,-,-
COC1=CC(=O)C(O)=C/C1=C\C=C\c1ccccc1,-,.,.,.,.,.
COC(=O)c1ccccc1NC(=O)CSc1nc(O)c(-c2ccccc2)c(=O)[nH]1,-,-,?,?,-[11.6 µM],-
COC(=O)c1ccccc1NC(=O)COC(=O)/C=C/c1ccco1,-,-,-,?,-,-
O=C(Nc1cccnc1)c1cc2c(ccc3ccccc32)o1,?,50µM,?,32µM,?,-
COc1ccccc1NC(=O)c1ncn(-c2ccccc2)n1,-,89µM,.,-,.,-
NS(=O)(=O)c1ccc(-c2ccc(/C=N/NC(=O)c3ccc([N+](=O)[O-])cc3)o2)cc1,-,-,-,-,-,-
CCOC(=O)c1c(C)sc(-c2c(-c3cc(C)ccc3C)[nH]c3c2c(=O)n(C)c(=O)n3C)c1O,-,?,?,5.6µM,.,-
CNc1cccccc1=S,79µM,10µM,?,16µM,-[11.6 µM],-
CSCC[C@H](NC(=O)[C@H](CC(C)C)N(C)C(=O)[C@@H]1CCCN1C(=O)[C@H](Cc1ccccc1)NC(=O)[C@H](Cc1ccccc1)NC(=O)CCC(C)N)C(=O)O (some centres not stated),-,.,.,.,.,.
CCOc1cc(/C=C2\C(=O)N(CCc3ccc(OC)c(OC)c3)C(C)=C2C(=O)OC)ccc1O,-,-,-,-,79µM,-
O=C(Nc1nc(-c2ccco2)c(-c2ccco2)s1)c1c(F)cccc1Cl,?,-,?,.,-,-
O=C(O)CC/C(=N/NC(=O)c1cn(-c2ccccc2)nc1-c1ccccc1)C(=O)O,-,25µM,-,-,-,-
O=C(Nc1cccc(Cl)c1)c1cccc(N2C(=O)C3CC=CCC3C2=O)c1 (configuration not stated),-,?,-,16µM,-,-
COC(=O)Cc1cc(=O)n(-c2nc3ccccc3[nH]2)[nH]1,-,-,-,79µM,-,-
CCCCCCCCN(CCCCCCCC)c1ccc(/C=C/c2ccnc3ccccc23)cc1,-,-,.,.,.,-
CCc1cccc2c1NC(=O)[C@]21[C@@H]2C(=O)N(Cc3ccccc3)C(=O)[C@@H]2[C@@H]2CCCN21,-,?,22.4µM,?,-,-
NC(=O)C1CCN(CC(=O)Nc2nccs2)CC1,-,89.1µM,-,-,-[11.6 µM],-
CCOC(=O)c1c(NC(=O)CSc2cn(CCNC(=O)c3c(F)cccc3F)c3ccccc23)sc2c1CCCC2,-,-,-,-,.,-
NC(=O)CSc1ccc2nnc(-c3ccncc3)n2n1,-,-,.,.,.,-
CC(=O)Nc1ccc(S(=O)(=O)Nc2nc3ccccc3nc2Nc2ccc(O)c(C(=O)O)c2)cc1,79.4µM,20µM,-,-,-[11.6 µM],?
Nc1cccc2c1C(=O)N(C(=O)/C=C/c1cccc(F)c1)C2=O,-,?,?,-,-[11.6 µM],-
CN1CC(O)C2=CC(=O)C(=O)C=C21 (configuration not stated),0.316µM,.,.,.,.,.
SMILES,Pol kappa inh,POLI inh,POLH inh,POLB inh,WRN helicase inh,FEN1 inh
O=C(O)C1(C(=O)O)CCC1.[NH2-].[NH2-].[Pt+2],8.9µM,.,.,.,.,.
C/C(=N\O)c1ccc2c(c1)CC(C)O2 (configuration not stated),-,-,-,-,-,-
COCOc1cc(O)c2c(=O)c(OCOC)c(-c3ccc(OCOC)c(OCOC)c3)oc2c1,79µM,?,?,.,-,-
O=c1c2ccccc2sn1-c1nccs1,-,-,-,-,25.1µM,?
CN(C)S(=O)(=O)N1CCC(Oc2cccc(C(=O)N3CCCCCCC3)c2)CC1,-,89.1µM,-,-,-[11.6 µM],-
CCCCC/C=C\C/C=C\C/C=C\C=C\C(=O)CCCC(=O)O,-[19.4 µM],.,.,.,.,.
COc1cccc(NC(=O)Cn2nnc(C(=O)NCc3ccc4c(c3)OCO4)c2N)c1,-,50µM,-,-,-[11.6 µM],-
O=C1C=C(O)CC(c2ccc(Cl)cc2)C1 (configuration not stated),-,-,?,50µM,-,-
O=C(Nc1ccc(F)cc1)c1ccc(Cn2nc(N3CCN(c4ccccc4)CC3)ccc2=O)o1,-,?,?,?,.,-
Cc1cc(NC(=O)C2C3C=CC(C3)C2C(=O)O)no1 (configuration not stated),-,-,-,?,-,-
COc1cc(N(C)C)ccc1/C=C/c1ccnc2ccccc12,-,-,.,.,.,-
O=C(/C=C/c1ccccc1Cl)c1ccccc(=O)c1O,-,28µM,?,45µM,-[11.6 µM],-
COc1ccc(OC)c(-c2nnc3n2N=C(c2ccc(OC)c(OC4CCOC4)c2)CS3)c1 (configuration not stated),-,-,-,.,.,-
CC1CCCC(NC(=O)COC(=O)/C=C/c2ccco2)C1C (configuration not stated),-,71µM,-,.,-,-
N#Cc1ccccc1Cn1c(=O)n(Cc2ccc(C(=O)NCc3ccco3)cc2)c(=O)c2sccc21,-,-,-,?,-,-
Cn1c(SCC(=O)NCc2ccco2)nnc1-c1ccccc1,-,-,-,-,-,-
CCCCNc1ncnc2oc(-c3ccco3)c(-c3ccco3)c12,?,71µM,.,.,.,?
O=C([C@@H]1CC=C[C@@H]2CCN(C3CCCCC3)C(=O)[C@@H]21)N1CCOCC1,-,-,.,.,.,-
Cc1ccc(S(=O)(=O)NC(=O)c2cc(C)n(-c3cc(S(=O)(=O)N4CCOCC4)ccc3N3CCCC3)c2C)cc1,-,?,89µM,?,-,-
FC(F)(F)c1ccc(-c2noc(-c3ccccc3)c2I)cc1,-,.,.,.,.,.
COc1cccc(N2CCN(C(=O)c3cnc4c(-c5ccc(F)cc5)c(C)nn4c3C)CC2)c1,-,-,-,-,.,-
Cc1csc2nc(COC(=O)c3ccccc3NC(=O)COc3ccccc3F)cc(=O)n12,-,-,-,25µM,.,-
O=[N+]([O-])c1ccc(Cl)c(-c2ccc(/C=N/c3c(-c4ccco4)nc4ccccn34)o2)c1,-,?,-,50µM,-,-
O=C(CSc1ncc(-c2ccccc2)[nH]1)Nc1ccccc1,-,-,-,-,-,-
NS(=O)(=O)c1ccc(CCNC(=O)c2cc3ccccc3s2)cc1,?,22µM,28µM,45µM,-[11.6 µM],?

# Screening results from PubChem.
